hNpr1 antagonist – Natriuretic polypeptide receptor (hNpr1) antagonism - Primary qHTS | Potency, µM (titrated, usually from 46.3 µM), most hits filed as inhibitors | Atrial natriuretic peptide receptor 1 (Homo sapiens), P16066 | HEK293 hNpr1 GloSensor cGMP, ANP-stimulated luminescence | AID 1347048, 2019 | actives 1.6% (n = 76,000); calls by dose curve; note: nearly all actives have a fitted effect of over 60% in size
Target sequence (P16066 whole entry, looked up): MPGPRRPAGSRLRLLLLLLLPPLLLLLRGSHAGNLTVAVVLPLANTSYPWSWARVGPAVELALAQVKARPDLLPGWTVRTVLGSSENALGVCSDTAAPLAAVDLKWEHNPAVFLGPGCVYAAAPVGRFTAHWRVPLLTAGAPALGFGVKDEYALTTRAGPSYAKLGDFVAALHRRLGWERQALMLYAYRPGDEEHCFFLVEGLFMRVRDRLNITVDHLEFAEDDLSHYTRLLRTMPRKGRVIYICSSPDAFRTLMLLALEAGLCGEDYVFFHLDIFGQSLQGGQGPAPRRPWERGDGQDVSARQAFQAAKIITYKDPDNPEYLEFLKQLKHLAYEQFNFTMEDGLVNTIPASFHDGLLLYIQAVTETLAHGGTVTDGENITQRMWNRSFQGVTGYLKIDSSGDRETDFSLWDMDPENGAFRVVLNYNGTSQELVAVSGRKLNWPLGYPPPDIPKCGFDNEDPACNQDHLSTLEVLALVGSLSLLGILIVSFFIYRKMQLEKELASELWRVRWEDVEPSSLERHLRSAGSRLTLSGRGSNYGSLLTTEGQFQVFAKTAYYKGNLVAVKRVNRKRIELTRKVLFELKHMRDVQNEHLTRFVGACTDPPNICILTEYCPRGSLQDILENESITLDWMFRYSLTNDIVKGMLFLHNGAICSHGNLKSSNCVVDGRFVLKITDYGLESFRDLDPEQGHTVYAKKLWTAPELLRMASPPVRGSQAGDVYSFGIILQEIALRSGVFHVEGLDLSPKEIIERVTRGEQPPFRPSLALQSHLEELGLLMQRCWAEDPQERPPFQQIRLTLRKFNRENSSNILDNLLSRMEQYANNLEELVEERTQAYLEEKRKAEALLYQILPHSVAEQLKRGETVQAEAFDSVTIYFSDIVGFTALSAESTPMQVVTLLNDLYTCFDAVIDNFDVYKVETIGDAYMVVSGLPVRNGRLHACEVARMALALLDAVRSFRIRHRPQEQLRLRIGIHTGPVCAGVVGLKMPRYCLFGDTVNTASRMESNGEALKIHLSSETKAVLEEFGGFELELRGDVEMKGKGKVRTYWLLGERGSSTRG
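Compound pre-incubated 30 min at room temperature on GloSensor-loaded HEK293 cells stably carrying hNpr1 and the pGS-40F cGMP biosensor. Stimulation uses hNppA at 0.1 nM final; luminescence is taken at baseline and 20 min post-agonist.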
GPT2 inh – Primary qHTS assay for inhibitors of Glutamate pyruvate transaminase 2 (GPT2); Alanine aminotransferase 2 (Homo sapiens), Q8TD30; Potency, µM (top dose mostly 57.7 µM), actives largely listed as inhibitors; Recombinant GPT2, coupled pyruvate oxidase/HRP Amplex Red fluorescence; actives 0.25% (n = 100,000); note: nearly all actives have a fitted effect of over 60% in size
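Recombinant GPT2 (10ng/uL) with 250uM a-KG and 2mM L-alanine, 30 min at room temperature, in HEPES pH 7.5 buffer. Pyruvate detected by pyruvate oxidase/HRP/Amplex Red fluorescence after 30 min in the dark; AOA (50uM) as positive control.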
FLuc inh – Firefly luciferase inhibition profiling of diverse chemical library using quantitative high-throughput screening; Luciferin 4-monooxygenase (Photinus pyralis), P08659; purified P. pyralis luciferase, luminescence, biochemical; Potency, µM (top dose mostly 115 µM), hits mostly inhibitors; actives 2.5% (n = 76,000); AID 1347043, 2019; note: nearly all actives have a fitted effect of over 65% in size
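Inhibitors were tested against purified firefly luciferase in a biochemical, low-substrate format (both substrates at 10uM) and luminescence measured with a CCD imager.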
HEK293 tox – Cytotoxic Profiling in HEK 293 Cell Line of Diverse Libraries Using Quantitative High-Throughput Screening; HEK 293 viability, ATP luminescence (CellTiter-Glo), 48-72 h; actives 6.6% (n = 94,000); Potency, µM (highest dose often 115 µM), usual class: inhibitors; note: nearly all actives have a fitted effect of over 60% in size
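Cytotoxicity was scored by loss of ATP-coupled luminescence (CellTiter-Glo) in HEK 293 cells. Compound treatment ran 48 or 72 hr at 37 degree Celsius, 5% CO2, 95% humidity.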
NIH3T3 tox – Cytotoxic Profiling in NIH 3T3 Cell Line of Diverse Libraries Using Quantitative High-Throughput Screening. actives 4.3% (n = 94,000). Potency, µM (doses to about 96.7 µM), actives largely listed as inhibitors. NIH 3T3 viability, CellTiter-Glo ATP luminescence, 48-72 h; note: nearly all actives have a fitted effect of over 55% in size
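ATP-dependent luminescence (CellTiter-Glo) served as the viability signal for NIH 3T3 cells treated with compound for 48 or 72 hr at 37 °C.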
Hits are given with their value; . = inactive; ? = inconclusive; / = no result given. Sampled rows, rich in hits. Any-hit rate of the full collection: about 10%. Unless noted, calls come from the whole dose curve; as a rule, active = well fitted curve in the direction sought with a large enough effect; inconclusive = small, poorly fitted or top-dose-only effect, or another doubt; inactive = no such curve, though single readings can be large; an effect the other way counts as inactive or inconclusive.

SMILES	hNpr1 antagonist	GPT2 inh	FLuc inh	HEK293 tox	NIH3T3 tox
CN1C[C@@H](NC(=O)c2cccs2)C[C@H]1c1nc(-c2ccccn2)no1	.	.	.	.	.
C[S+](=O)([O-])c1cccc(-c2ccc3ncn(-c4ccc(F)cc4F)c(=O)c3n2)c1	.	.	.	?	?
CC(C)c1nnsc1Cn1ncc(N(C)CCc2ccccc2)cc1=O	.	.	.	89µM	?
CNC(=O)c1cc(-c2ccc(Cl)cc2Cl)nc2c1cnn2C	/	.	/	?	?
CN1CCC(NC[C@H]2O[C@@H](CO)[C@@H](O)[C@@H]2N(C)Cc2ccccc2)CC1	.	?	.	.	.
C=CCNC(=O)[C@@H]1C[C@@H](O)CN1C1CCN(C(=O)c2cccc(OC)c2)CC1	.	.	.	.	.
COc1ccc(-c2nc(C)nc3c2CCN(C(=O)c2ccc4c(c2)OCO4)CC3)cc1	.	.	.	?	.
Cc1cnc(Nc2ccc(N3CCN(C)CC3)cc2)nc1Nc1cccc(S(=O)(=O)NC(C)(C)C)c1	/	19.3µM	/	/	/
O=C1N(C2CCN(Cc3ccncc3)CC2)C(c2ccncc2)C12CCCCC2 (stereo not given)	.	.	.	.	.
CN1CCN(Cc2ccc(CC3CCN(C(=O)c4ccc5cc[nH]c5c4)CC3)cc2)CC1	/	.	/	?	32µM
COc1ccccc1Nc1ccnc(N2CCN(C(=O)c3ccccc3C)CC2)n1	/	.	/	45µM	?
COc1cccc(CN2CCC(Cc3ncc(C)n3CC3CC3)C2)c1OC (stereo not given)	.	.	.	45µM	?
O=c1c2nc(NCc3ccccc3)ccc2ncn1Cc1ccccc1	.	.	.	?	35.5µM
O=C(NCC1CC1)c1noc(-c2ccccc2F)n1	.	?	40µM	.	.
CCc1nc(-c2ccc(C(=O)N3CCOCC3)cc2)n(-c2cccc(C)n2)n1	.	.	.	.	.
CCOc1ccc(C(=O)Nc2cccc(-c3nnc4n3CCCC4)c2)cc1	.	.	25µM	?	?
COc1ccc(NC(=O)Cn2c(-c3ccccc3)nc(C)c(CCO)c2=O)cc1Cl	.	.	.	25µM	?
COc1ccccc1-c1cccc(CN2CCCC(C(=O)N3CCN(c4ncccn4)CC3)C2)c1 (stereo not given)	/	.	/	16µM	?
O=C(c1ccc2ncccc2c1)N1CCC2(CC1)Nc1ccccc1NC2=O	.	.	.	89µM	.
CN1C(=O)COC[C@@H]1[C@H](O)c1ccc(NC(=O)c2ccc(F)c(Cl)c2)cc1	.	.	.	?	.
CC(C)CN1CCN(c2cc(Cl)ncn2)C(=O)C1	.	.	.	?	.
O=C(NCc1ccc(Cl)cc1)c1ccc2nnc(-c3cccc(C(F)(F)F)c3)n2c1	/	.	/	14µM	?
COc1ccc(Nc2ccnc(N3CCC(N[S+](=O)([O-])c4c(C)noc4C)CC3)n2)cc1	/	.	/	45µM	40µM
Cc1ccccc1CC(=O)N1C[C@@H](CO)[C@H](c2ccncc2)C1	.	.	.	.	.
O=C1CCCN1CCCN1C(=O)[C@H]2CNC[C@H]2C1=O	.	.	.	.	.
SMILES	hNpr1 antagonist	GPT2 inh	FLuc inh	HEK293 tox	NIH3T3 tox
O=C(Nc1cccc(F)c1)[C@@H]1C[C@@H](c2ccc(F)cc2)N([S+](=O)([O-])c2ccccc2)C1	.	.	.	35µM	?
C[S+](=O)([O-])CCn1ncc2cc(OCc3cccc(-c4cncnc4)c3)ccc21	.	.	35µM	?	?
O=C(Cc1cccc(Cl)c1)NC1CCN(Cc2cccc(-c3cccs3)c2)CC1	/	.	/	22.4µM	11.2µM
COc1ccc(-c2ccccc2NC(=O)C2CCCN(Cc3ccccc3O)C2)cc1 (stereo not given)	.	.	.	25.1µM	?
COc1ccc(CNC[C@H]2O[C@H](Cc3cc(COc4ccccc4)on3)CC[C@@H]2O)cc1	.	.	.	?	?
COc1ccc(-c2ccc3c(n2)CN(Cc2ccc(F)cc2)C(=O)CO3)cc1	?	.	.	?	?
COc1ccc(Cn2nc(-c3ccccc3)nc2C2CCC(=O)NC2)cc1 (stereo not given)	.	.	35µM	?	.
Cn1nc(C2CC2)cc1NC(=O)c1ccc(F)cc1	/	.	/	.	.
c1coc(-c2noc(CNCc3cccnc3-n3cncn3)n2)c1	.	?	.	.	.
Cc1cnc(CC2CCN(S(=O)(=O)c3ccccc3)CC2)n1Cc1ccccc1	.	.	.	?	?
Cc1ccc(-c2ccccc2CN2CCC(C(=O)NC3CCCC3)CC2)cc1Cl	/	/	/	.	.
COc1cccc(-c2cccc(C(=O)N3CCN(C(=O)c4ccc(C)cc4)CC3)c2)c1	/	.	/	?	?
CN(Cc1ccccc1)Cc1nc2c(n1Cc1ccccc1)C(=O)N(Cc1ccccc1F)CCN2	.	.	.	40µM	?
C[C@H]1[C@H](C)CC[C@]2(C(=O)OC3OC(CO)C(O)C(O)C3O)CC[C@]3(C(=O)O)C(=CCC4[C@@]5(C)CC[C@H](O[C@@H]6O[C@@H](C)[C@H](OC7OC(CO)C(O)C(O)C7O)[C@@H](O)[C@H]6O)C(C)(C)C5CC[C@]43C)[C@H]12 (stereo not given in full)	/	.	/	/	/
O=[S+]([O-])(NC1CCN(Cc2cccc(-c3cccs3)c2)CC1)c1cccs1	/	.	/	?	?
O=C(NC1CCC1)c1ccc2nccn2c1	.	.	.	.	.
Cc1ccc(Nc2ccnc(N3CCC(NC(=O)Nc4ccc(Cl)cc4)CC3)n2)cc1	/	.	/	25µM	22µM
O=C(COc1ccccc1)NC[C@H]1Cn2c(-c3ccc(Cl)cc3)cnc2CO1	.	.	.	100µM	?
O=C1NC2(CCN([S+](=O)([O-])c3cccc(C(F)(F)F)c3)C2)N=C1c1cccnc1 (stereo not given)	.	.	.	.	.
COCCNCc1ccc(-c2cc3nccc(Oc4ccc(NC(=S)NC(=O)Cc5ccc(F)cc5)cc4F)c3s2)nc1	/	.	/	/	/
CCOC(=O)C1(Cc2ccccc2)CCCN(C(=O)c2ccccc2SC)C1 (stereo not given)	.	.	?	45µM	?
C=CCOc1c(OC)ccc2c1CN(Cc1ccccc1)C(=O)CCN2CC(C)O (stereo not given)	/	/	/	.	?
CC(=O)N1CC2(CCN(Cc3cscn3)CC2)CC1C(=O)O (stereo not given)	.	.	.	.	.
CN(CC#N)C(=O)c1cc(-c2ccccc2F)nc2c1cnn2C	/	/	/	.	?

Screens as filed in PubChem.
